Bioassay records deposited in PubChem BioAssay by National Center for Advancing Translational Sciences (NCATS).
Shiga toxin inh: Shiga toxin inhibition. 290,000 tested, 9.2% active. Vero cells, Shiga toxin protein synthesis inhibition reporter. inhibition, % at 38.7 µM. AID 2315; in the data active = inhibition mostly above about 28%, no sharp cut-off; inactive = mostly below about 43%; note: 0% is about no effect
HCMV inh: blocks human cytomegalovirus replication. 410,000 tested, 4.5% active. HFF cells, HCMV-luciferase reporter, 72 h; active compounds read low. AID 1259415. activity change, negative = inhibition, % at 57.5 µM; in the data active = activity change below about -60%; inconclusive = no clear call, values can overlap the other calls; inactive = above about -39%; note: % is set by controls: 0 for no effect and ±100 for the full control effect
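Two-dose cell screen: HFF monolayers treated with compounds and infected with luciferase-expressing HCMV at 1 PFU/cell, 72 h at 37C, then lysed for luciferase measurement.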
Pf growth 48h: P. falciparum growth inhibition at 48 hours (one generation). P. falciparum luciferase growth in erythrocytes, 48 h. Potency, µM (doses to about 28.7 µM), without a hit: at the highest dose activity change, negative = inhibition, hits mostly inhibitors. 310,000 tested, 5.9% active; note: potency is the fitted concentration of half-maximal effect; % is set by controls: 0 for no effect and ±100 for the full control effect
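In quantitative HTS format, infected erythrocytes bearing luciferase-reporter parasites were treated for a single generation at 37 C. Luminescence after adding detection reagent served as the growth measure.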
Pf growth 96h: P. falciparum growth inhibition at 96 hour, primary screen for plastid delayed-death inhibitors; P. falciparum luciferase reporter growth, 96 h; Potency, µM (doses to about 28.7 µM), for the others: top-dose activity change, negative = inhibition, actives largely listed as inhibitors; 320,000 tested, 6.9% active; note: potency is the fitted concentration of half-maximal effect; % is set by controls: 0 for no effect and ±100 for the full control effect
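Infected RBCs, 2% Hct / 0.05% parasitemia final; luciferase-reporter P. falciparum; cpd 96 h, 37 C, 5% CO2; luciferase detection reagent; luminescence.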
Cycloheximide cs: affects cycloheximide protein synthesis inhibition readout, counter-screen; 300,000 tested, 12% active; max response, %; cell reporter, cycloheximide protein synthesis inhibition counterscreen; in the data active = max response mostly above about 13%, no sharp cut-off; inactive = mostly below about 14%; note: read at 38.3 µM for the half of the compounds with a filed dose; 0% is about no effect
Active calls of the source: *; ! = a repeat was not active; [ ] = remark or other dose. A selection: hits, their analogues and other compounds. The true share with any hit is near 20%. Unless noted, calls come from the whole dose curve; as a rule, active = well fitted inhibition curve with a large enough effect; inconclusive = small, poorly fitted or top-dose-only effect, or another doubt; inactive = no such curve, though single readings can be large or run the other way.

CCN(C(=O)CSC1=Nc2ccccc2C2CC=NN12)C1CCS(=O)(=O)C1 (centres undefined) was read as Shiga toxin inh 16, HCMV inh 20, Pf growth 48h -11%, Pf growth 96h inconclusive and Cycloheximide cs 1.
`Cc1ccc(SCC(CC(C)C)N2CCN(C)CCC2=O)cc1` (centres undefined) gave Shiga toxin inh 72* and Cycloheximide cs 33*.
Screening COc1cccc(-n2nnnc2SCC(=O)N2CCCc3ccccc32)c1 returned Shiga toxin inh 7, HCMV inh -31, Pf growth 48h -20%, Pf growth 96h inconclusive and Cycloheximide cs 3.
For O=C1CN(CC(=O)N2CCCCC2)c2ccccc2O1 the results were Shiga toxin inh 34, HCMV inh -28, Pf growth 48h 47%, Pf growth 96h inconclusive and Cycloheximide cs 24*.
CCOc1ccc(NC(=S)N(CC)Cc2ccccc2)cc1 was read as Shiga toxin inh 34, Pf growth 48h 13%, Pf growth 96h 25% and Cycloheximide cs 32*.
`COc1ccc(Nc2nc(-c3ccccc3)c3cc(Br)ccc3n2)cc1` gave HCMV inh -61*.
`NCC(=O)N[C@@H](CCCN=C(N)N)C(=O)NCC(=O)N[C@@H](CC(=O)O)C(=O)N[C@@H](CO)C(=O)N1CCC[C@H]1C(=O)O` gave Shiga toxin inh -7 and Cycloheximide cs -7.
COc1ccc(/C=C\c2cc(OC)c(OC)cc2CC[N+](C)(C)C)cc1OC was read as Shiga toxin inh -8, HCMV inh 5, Pf growth 48h inconclusive, Pf growth 96h 17% and Cycloheximide cs 0.
Screening C=CCn1c(SCC(=O)Nc2ccc(Br)cc2)nc(O)cc1=O returned HCMV inh -100*.
For CCn1nc(C)cc1-c1nnc(Sc2ncc([N+](=O)[O-])s2)n1C the results were Shiga toxin inh -8, HCMV inh -96*, Pf growth 48h 8%[0.00184 µM], Pf growth 96h 0% and Cycloheximide cs -4.
Screening COc1ccccc1C(=O)Nc1ccc2c(c1)CC1(C(=O)N(C)C(=O)N(C)C1=O)C1CCCN21 (centres undefined) returned Shiga toxin inh -6, HCMV inh -18, Pf growth 48h inconclusive, Pf growth 96h 2.6µM* and Cycloheximide cs -9.
Screening Cc1cc(C)nc(-n2nc(C)cc2Nc2ccccc2)n1 returned Shiga toxin inh -5, HCMV inh -66*, Pf growth 48h 8.3µM* and Cycloheximide cs -1.
O=C(COc1ccccc1Br)N1CCN(C(=O)c2ccco2)CC1 was read as Shiga toxin inh -4, HCMV inh 8, Pf growth 48h -9%, Pf growth 96h inconclusive and Cycloheximide cs -3.
For CN(C)c1ccc(-c2noc(-c3ccccc3O)n2)cc1 the results were Shiga toxin inh 126*, HCMV inh 55, Pf growth 48h 103%, Pf growth 96h -24% and Cycloheximide cs 47*.
`Cc1c(C(c2ccc(C(=O)O)cc2)c2c(C)n(C)n(-c3ccccc3)c2=O)c(=O)n(-c2ccccc2)n1C` gave Shiga toxin inh -4, HCMV inh 9, Pf growth 96h 15% and Cycloheximide cs -4.
`Cc1cc(C(=O)C(=O)NC(C)C)c(C)n1-c1ccc([N+](=O)[O-])cc1` gave Shiga toxin inh 6, HCMV inh -11, Pf growth 48h 7.4µM*, Pf growth 96h inconclusive and Cycloheximide cs -2.
Screening CC(=O)NCC1CCCN(C(=O)c2oc3c(F)cccc3c2C)C1 (centres undefined) returned Shiga toxin inh 26, HCMV inh -101*, Pf growth 48h 38%, Pf growth 96h -7% and Cycloheximide cs 14.
`O=C(N/N=C/C(Br)=C/c1ccccc1)c1ccccc1[N+](=O)[O-]` gave Shiga toxin inh 22, HCMV inh 21, Pf growth 48h inconclusive, Pf growth 96h -3% and Cycloheximide cs 8.7*.
Screening CN(Cc1ccccc1)CC1CCCN(CCc2ccccc2F)C1 (centres undefined) returned Shiga toxin inh -6, HCMV inh -14, Pf growth 48h inconclusive, Pf growth 96h inconclusive and Cycloheximide cs -3.
OC(CN1C2=NCCCN2c2ccccc21)c1ccc(Cl)cc1 (centres undefined) was read as Shiga toxin inh -5, HCMV inh -69*, Pf growth 96h 209% and Cycloheximide cs -2.
`Cn1c2ccccc2c2cnn(CC(=O)N3CCN(c4cccc(C(F)(F)F)c4)CC3)c(=O)c21` gave HCMV inh 23.
Screening COC(=O)c1ccc(OC(=O)/C=C/c2ccco2)cc1 returned Shiga toxin inh 36*, HCMV inh 15, Pf growth 48h 13%, Pf growth 96h 19% and Cycloheximide cs 26*.
COc1ccc(-c2nc(SCC(=O)N3CCC(C)CC3)n[nH]2)cc1 was read as HCMV inh 14.
CS(=O)(=O)c1ccc2nc(NC(=O)CN3CCN(Cc4ccccc4)CC3)sc2c1 was read as Shiga toxin inh 7, HCMV inh -32, Pf growth 48h inconclusive, Pf growth 96h inconclusive and Cycloheximide cs -3.
OC1CCCN(CC(O)COC(c2ccc(F)cc2)c2ccc(F)cc2)C1 (centres undefined) was read as Shiga toxin inh -3, HCMV inh 24, Pf growth 48h 2.6µM*, Pf growth 96h 2.1µM* and Cycloheximide cs -5.
For COc1ccc2c(=O)cc(C(F)(F)C(F)(F)F)oc2c1 the results were Shiga toxin inh -9, HCMV inh -9, Pf growth 48h 4%, Pf growth 96h -23% and Cycloheximide cs 8.
Screening CCCCCn1c(CCNC(=O)c2cccs2)nc2ccccc21 returned Shiga toxin inh -15, HCMV inh 1, Pf growth 48h inconclusive, Pf growth 96h -19% and Cycloheximide cs 0.
For COc1ccc(C(=O)NNC(=O)c2snnc2C)cc1 the results were Shiga toxin inh 42*, HCMV inh 82, Pf growth 48h 13%, Pf growth 96h -10% and Cycloheximide cs 17.
For CCOC(=O)NC(=S)Nc1c(C)n(C)n(-c2ccccc2)c1=O the results were Shiga toxin inh -11, HCMV inh 0, Pf growth 48h 8%, Pf growth 96h -2% and Cycloheximide cs -2.
Screening O=C1c2ccccc2CCC12N=NCC2c1ccc(Cl)cc1 (centres undefined) returned Shiga toxin inh -1, HCMV inh 8, Pf growth 48h 10µM*, Pf growth 96h inconclusive and Cycloheximide cs -2.
O=C(C1CCC(=O)N(C2CCCC2)C1)N1CCN(Cc2cccc(Cl)c2)CC1 (centres undefined) was read as Shiga toxin inh -5, HCMV inh -72*, Pf growth 48h -16%, Pf growth 96h 23% and Cycloheximide cs -2.
For Cc1ccc(NC(=O)CSc2nc3ccccc3nc2Cc2ccccc2)c(Cl)c1 the results were HCMV inh -10.
Screening CC(C)C(c1nnnn1C1CCCCC1)N1CCN(c2ncccn2)CC1 (centres undefined) returned Shiga toxin inh 17, HCMV inh -11, Pf growth 48h 13% and Cycloheximide cs -4.
Screening Cc1[nH]n(-c2ccccc2)c(=O)c1/C=N\NC(=O)C1COc2ccccc2O1 (centres undefined) returned Shiga toxin inh -8, HCMV inh 111, Pf growth 48h inconclusive, Pf growth 96h inconclusive and Cycloheximide cs 24.
